Reference: ChEMBL document CHEMBL1157539, “Thousands of chemical starting points for antimalarial lead identification” (Nature, 2010)

tested on: HepG2; experiment: GSK_TCMDC: Percent inhibition of human HepG2 cell line. Test compounds present at 10uM.; format: functional

| Structure (SMILES) | Inhibition [%] |
| --- | --- |
| CCCC1(NC[C@@H](O)[C@H](Cc2ccccc2)NC(=O)c2cc(NCC)cc(N3CCCCS3(=O)=O)c2)CC1.Cl | 1 |
| CN(C(=O)c1nn(-c2ccccn2)c2nccc(-c3cccs3)c12)C1CCCCC1 | 4 |
| O=C(O)C(F)(F)F.c1cncc(CCNCc2ccc(-c3ccc(-c4nc5ccccc5[nH]4)s3)cc2)c1 | 35 |
| O=S(=O)(Nc1cccc(CCN2CCC(N3CCCCC3)CC2)c1)c1ccc(-c2ccccc2)cc1 | 76 |
| CCNc1cc(C(=O)N[C@@H](Cc2cc(F)cc(F)c2)[C@H](O)CNCc2cccc(C(F)(F)F)c2)cc(N2CCCCS2(=O)=O)c1.Cl | 1 |
| NC1CCN(c2nc(NCCCc3ccc(O)cc3)nc(NCc3ccccc3-c3ccc(C(F)(F)F)cc3)n2)CC1.O=C(O)C(F)(F)F | 15 |
| CCn1c(C)cc(C=C2SC(=Nc3ccccc3)NC2=O)c1C | 27 |
| Cl.NOCCCCOc1cc(Cl)c(Cl)cc1Cl | 6 |
| Cc1cnc(-c2ccc(NC(=O)c3coc4ccc(N5CC(C)N(C)C(C)C5)cc34)cc2)o1.Cl (centres undefined) | 18 |
| C[C@@H](C(N)=O)N1CCCCC1c1ccc(OCc2cccc(F)c2)cc1 (some centres undefined) | 79 |
| COC(=O)c1cccc(NC(=O)NC2CCN(c3ccnc(NCc4ccc(F)cc4)n3)CC2)c1 | 29 |
| Cn1cc(CCNc2ccnc(NCCc3coc4ccccc34)n2)c2ccccc21 | 26 |
| Cc1cc2ccccc2c(CON2C(=N)N=C(N)NC2(C)C)c1C.Cl | 65 |
| NC(=O)c1cccc(C(=O)Nc2cccc(-c3cccc(-c4nc5cc(C(F)(F)F)ccc5[nH]4)c3)c2)c1 | 71 |
